# Most compounds without a hit are left out; they make up all but 2.2% or so of the library.
# EWS-Fli block – EWS/Fli-driven NR0B1 reporter inhibitors, primary screen, A673 cells, NR0B1 luciferase, luminescence, MLPCN library | viability-normalised | inhibition, % at 12.6 µM | 0.67% of 350,000 active;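 active = mean inhibition of at least 50% after viability correction, with every replicate also passing that limit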;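 note: firefly luciferase signal divided by Alamar Blue viability fluorescence both relative to DMSO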
# PAX8 reporter – inhibitors of PAX8-driven TPO luciferase reporter, primary screen, RMG-I cells, single concentration; SteadyGlo, 24 h; inhibition, % at 12.6 µM; 1.2% of 360,000 active; AID 652154, 2013;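 active = mean replicate inhibition at least 60% with every replicate also reaching 60%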;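 note: luciferase light reporting Pax8 driven TPO promoter activity; plate controls were median of neutral control wells for no effect and mitoxantrone controls for full effect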
# Shn3 3UTR inh – reduction of Shn3 3'UTR firefly luciferase signal, primary screen, Schnurri-3 inhibitor project, cell-based, Clone20 osteoblasts, set 2 | Clone20 osteoblast Shn3 3'UTR firefly luciferase, 24 h | inhibition, % at 12.5 µM | 0.52% of 360,000 active;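 active = mean inhibition of at least 75% with every replicate also reaching 75%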;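 note: 0% = median of neutral control wells and 100% = pilot-screen positive control compound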
# LGR2 antag – inhibitors of bursicon-induced LGR2 CRE-luciferase signal, primary screen, cell-based, HEK293, CRE-luciferase reporter, bursicon stimulation. Drosophila bursicon receptor LGR2 (rickets). bursicon-stimulated, 4 h. inhibition, % at 9.99 µM. 0.35% of 380,000 active. AID 720647, 2013;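 active = drop in luminescence signal, shown as inhibition above about 50% in the replicate tests, limit read from the data, passing the limit was not always enough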;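 note: agonist challenge used bursicon conditioned medium at about half maximal strength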
# MITF TRPM1 inh – inhibitors of MITF-dependent TRPM1 promoter reporter, primary screen, cell-based, SK-MEL-5, single point, luciferase. SK-MEL-5 TRPM1 promoter luciferase, 24 h. inhibition, % at 12.5 µM. 0.83% of 330,000 active;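 active = mean inhibition across replicates of 60% or more, whatever share of single replicates reaches that level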
# EBV LMP1 NFkB – EBV LMP1-driven NF-kappaB luciferase reporter inhibitors, primary screen, cell-based, luminescence, single point; AID 504558, 2011; LMP1-induced NF-kappaB luciferase reporter cells; inhibition, % at 12.5 µM; 0.69% of 350,000 active; in the data active = inhibition above about 41%;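 note: 0% = neutral control wells and 100% = reference inhibitor control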
# Numbers without * were called inactive; x = not tested or not shown; ! = a repeat was not active.
SMILES,EWS-Fli block,PAX8 reporter,Shn3 3UTR inh,LGR2 antag,MITF TRPM1 inh,EBV LMP1 NFkB
COc1ccc(S(=O)(=O)N2c3ccccc3OCC2C)cc1 (configuration not stated),74*,52,21,-2,21,9
CCO[C@H]1OC(C(=O)NCc2nc3ccccc3[nH]2)=C[C@@H](c2ccccc2)[C@@H]1CCCO,4,-16,17,14,0,-4
Cc1noc(C)c1S(=O)(=O)Nc1ccc2c(c1)C(=O)N([C@@H](C)CO)C[C@@H](C)[C@@H](CN(C)C(=O)Nc1ccc(C(F)(F)F)cc1)OCCCC[C@@H](C)O2,6,26,x,-4,x,x
CCC(=O)NC(c1cccs1)c1ccc2cccnc2c1O (configuration not stated),16,66*,79,11,76*,74*
O=C(Nc1ccc([N+](=O)[O-])cc1)C(=O)Nc1cccc(C(=O)O)c1,91*,101*,86*,98*,x,90*
Nc1ccc2nc(-c3cccc(-c4nc5ccc(N)cc5[nH]4)c3)[nH]c2c1,0,-4,-4,1,14,-2
O=C(Nc1ccc(NC(=O)c2ccco2)nc1)c1ccco1,40,-7,-5,60*,5,45*
COc1ccc(NC(=O)N(C)C[C@H]2OCCCC[C@@H](C)Oc3ccc(NC(=O)Nc4ccc5c(c4)OCO5)cc3C(=O)N([C@@H](C)CO)C[C@H]2C)cc1,-3,5,x,-8,x,x
O=C(Cn1cnc2c(NCc3ccccc3)ncnc21)NCc1ccccc1,56*,18,21,7,38,-9
C=CCn1c(=O)c2ccccc2n2c(SCC(=O)/C(C#N)=C(\C)N)nnc12,-1,x,93*!,-9,-5,2
COc1ccccc1S(=O)(=O)N[C@H]1CC[C@H](CCn2cc(C3CCCCC3)nn2)O[C@H]1CO,4,13,x,11,x,x
COc1ccc([C@H]2CC(=O)C=C(c3c(OC)cccc3OC)C2)cc1,63*,11,13,-7,22,-6
O=S(=O)(c1ccccc1)N1C[C@@H]2N[C@H](C1)C2c1ccc(-c2ccccc2)cc1 (some centres not stated),7,2,x,5,x,x
C=COC(=O)NC1CCc2cc(OC)c(OC)c(OC)c2-c2ccc(SC)c(=O)cc21 (configuration not stated),29,65*,-8,-4,51,-4
N#Cc1ccc(-c2ccc3c(c2)[C@H]2[C@H](CCN2C(=O)CN2CCOCC2)[C@@H](CO)N3)cc1,-1,-3,x,0,x,x
Cc1cc(C(=O)N/N=C/c2ccc([N+](=O)[O-])cc2)c2ccccc2n1,51*,21,21,15,30,7
CNC[C@@H]1Oc2ccc(NC(=O)CCN3CCOCC3)cc2C(=O)N([C@H](C)CO)C[C@H]1C,-5,-14,x,-13,x,x
CCCC(=O)Nc1ccc2c(c1)C(=O)N(C)C[C@@H](OC)[C@H](C)CN(C(=O)C1CCCC1)[C@@H](C)CO2,0,6,x,-12,x,x
O=C1ON=C(c2ccccc2)/C1=C\c1ccco1,8,7,6,x,-2,-1
C[C@H]1CN([C@@H](C)CO)C(=O)c2cc(-c3cccnc3)cnc2O[C@@H]1CN(C)Cc1ccc(-c2ccccc2)cc1,-3,x,x,0,x,x
COc1ccc(-c2ccc3n(c2=O)C[C@@H]2[C@@H](CO)[C@H](C(=O)N4CCCCC4)[C@H]3N2C)cc1,2,16,x,6,x,x
Cc1ccoc1C(=O)Nc1ccc(CC(=O)O)cc1,x,-20,39,x,58,44*
Cc1ccccc1Nc1nc(N)nc(CN(C)c2ccccc2)n1,x,x,-19,x,-23,-5
